# Data published in PubChem BioAssay (NCATS).
# A number with no mark means an inactive call. Inconclusive results are not listed. Entries that show only a call come without a potency. Active and inactive are the calls of the source. Unless noted, calls follow the shape of the dose curve; as a rule, active = well fitted curve in the direction sought with a large enough effect; inconclusive = small, poorly fitted or top-dose-only effect, or another doubt; inactive = no such curve, though single readings can be large; an effect the other way counts as inactive or inconclusive.
# How the values were obtained:
# [1] = Identifying Small Molecule Inhibitors of Pancreatic Cancer Stem Cells (SN12C, Adherent) (AID 1259358);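 also: cell survival measured after 48 h of compound exposure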
# Outline: (§1)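 Cytotoxicity read by CellTiter-Glo luminescence after 48 h compound exposure at 37C; percent activity scaled between DMSO-treated cells and cell-free wells. Spheroid formats used cells pre-formed 14 days in stem cell media on hydrogel.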
# [2] = Identifying Small Molecule Inhibitors of Pancreatic Cancer Stem Cells (SN12C, Spheroid) (AID 1259360); settings: Potency: SN12C spheroid viability
# Outline: (§2)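 Spheroids grown 14 days in stem cell media on hydrogel-coated nonadherent plates; 2D lines seeded directly. Compounds added after 4 h attachment, 48 h at 37C, 5% CO2; CellTiter-Glo luminescence normalized to DMSO (no inhibition) and no-cell wells (full inhibition).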
# [3] = Identifying Small Molecule Inhibitors of Pancreatic Cancer Stem Cells (A278, Adherent) (AID 1259361); also: nearly all actives have a fitted effect of over 35% in size
# Outline: as §1
# [4] = P-glycoprotein substrates identified in KB-8-5-11 adenocarcinoma cell line, qHTS therapeutic library screen (AID 1346987); also: nearly all actives have a fitted effect of over 65% in size; also: potency is read from the fitted curve at half-maximal effect; as to activity change, negative = cytotoxicity: series mostly up to about 44 µM
# Outline: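 Human cervical adenocarcinoma KB-8-5-11 cells, selected in colchicine to over-express P-gp and assayed without it, were exposed for 72 h to titrated compounds. An ATP-based luminescent viability signal gave AC50.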
# [5] = Natriuretic polypeptide receptor (hNpr1) antagonism - Pilot counterscreen GloSensor control cell line (AID 1347045; calls by dose curve; also: series mostly up to about 38 µM)
# Outline: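 The SNP-driven cGMP luminescence signal (50 uM, 20 min, room temperature) was measured in GloSensor HEK293 control cells. Compounds were tested as a LOPAC titration series and preincubated for 30-50 min.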
# [6] = target: Atrial natriuretic peptide receptor 2 (Homo sapiens) (UniProt P20594); assay: Natriuretic polypeptide receptor (hNpr2) antagonism - Pilot subtype selectivity assay (AID 1347050; calls by dose curve)
# Sequence of Atrial natriuretic peptide receptor 2 (Homo sapiens) (P20594 whole entry, looked up): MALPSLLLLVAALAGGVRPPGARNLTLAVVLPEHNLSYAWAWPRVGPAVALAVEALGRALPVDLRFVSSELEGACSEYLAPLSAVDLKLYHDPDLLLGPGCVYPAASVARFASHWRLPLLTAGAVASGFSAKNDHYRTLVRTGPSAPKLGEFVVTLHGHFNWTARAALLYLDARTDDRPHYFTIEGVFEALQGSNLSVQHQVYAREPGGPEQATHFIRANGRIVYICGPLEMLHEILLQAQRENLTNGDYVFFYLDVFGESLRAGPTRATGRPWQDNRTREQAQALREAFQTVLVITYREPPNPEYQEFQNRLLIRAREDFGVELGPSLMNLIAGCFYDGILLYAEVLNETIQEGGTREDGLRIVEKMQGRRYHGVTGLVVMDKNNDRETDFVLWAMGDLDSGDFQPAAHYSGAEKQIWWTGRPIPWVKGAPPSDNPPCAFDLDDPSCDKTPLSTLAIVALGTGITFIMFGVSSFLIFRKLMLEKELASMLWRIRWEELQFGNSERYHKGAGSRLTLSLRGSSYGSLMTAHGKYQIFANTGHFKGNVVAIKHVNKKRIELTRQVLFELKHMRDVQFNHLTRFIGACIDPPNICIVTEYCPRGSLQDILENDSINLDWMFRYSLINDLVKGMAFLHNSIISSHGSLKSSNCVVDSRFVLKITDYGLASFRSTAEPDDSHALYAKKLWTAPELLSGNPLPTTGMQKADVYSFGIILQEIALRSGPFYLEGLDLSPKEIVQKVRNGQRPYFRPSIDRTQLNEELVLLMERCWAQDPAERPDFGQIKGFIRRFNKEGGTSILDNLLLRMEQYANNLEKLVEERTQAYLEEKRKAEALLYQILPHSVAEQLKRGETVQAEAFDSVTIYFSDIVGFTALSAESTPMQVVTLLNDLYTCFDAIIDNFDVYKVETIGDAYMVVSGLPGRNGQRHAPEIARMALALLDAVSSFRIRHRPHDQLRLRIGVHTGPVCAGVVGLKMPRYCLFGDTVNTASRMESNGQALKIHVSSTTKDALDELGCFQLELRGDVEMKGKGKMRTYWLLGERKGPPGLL
# Outline: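 Antagonist mode: compounds (LOPAC1280, seven 1:5 dilutions) added 30 min before 1 nM hNppC stimulation of hNpr2-HEK293 cGMP-sensor cells; luminescence read before and 20 min after agonist at ambient temperature.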
# [7] = NS1 protein of Zika virus - qHTS assay to identify small molecule inhibitors in human HEK 293 cells (AID 1347053); also: nearly all actives have a fitted effect of over 55% in size; also: potency is read from the fitted curve at half-maximal effect
# Outline: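 Read-out is a two-antibody TR-FRET for ZIKV NS1, normalized between uninfected cells and infected cells. Compound added 1 h before MR766 infection at MOI 0.5; human HEK 293 cells incubated 24 h, 37 C.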
# [8] = target: T1, Tyrosine-protein phosphatase non-receptor type substrate 1 (Homo sapiens) + Leukocyte surface antigen CD47 (Homo sapiens) (UniProt P78324+Q08722); assay: CD47-SIRPalpha protein protein interaction - LANCE assay qHTS validation (AID 1347057; active = well fitted curve in the direction sought with a large enough effect in the signal ratio, with a control signal flat, not every such curve was filed as active; the % refers to the signal ratio; also: series mostly up to about 38 µM)
# T1 sequence (P78324 whole entry, looked up, the tested form may be a part): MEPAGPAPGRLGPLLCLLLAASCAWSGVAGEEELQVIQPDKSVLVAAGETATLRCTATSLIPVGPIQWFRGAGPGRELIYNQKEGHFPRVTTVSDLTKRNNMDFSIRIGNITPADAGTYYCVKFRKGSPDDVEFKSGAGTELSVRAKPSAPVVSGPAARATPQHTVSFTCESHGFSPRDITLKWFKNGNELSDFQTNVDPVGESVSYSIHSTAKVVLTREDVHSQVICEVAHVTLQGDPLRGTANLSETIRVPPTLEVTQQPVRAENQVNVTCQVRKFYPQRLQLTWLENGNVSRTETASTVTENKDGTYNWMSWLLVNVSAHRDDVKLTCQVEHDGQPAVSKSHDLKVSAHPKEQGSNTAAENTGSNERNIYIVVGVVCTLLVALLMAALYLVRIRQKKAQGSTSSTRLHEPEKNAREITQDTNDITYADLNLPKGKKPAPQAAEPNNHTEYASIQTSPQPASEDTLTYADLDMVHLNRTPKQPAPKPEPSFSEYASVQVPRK
# T1 sequence (Q08722 whole entry, looked up, the tested form may be a part): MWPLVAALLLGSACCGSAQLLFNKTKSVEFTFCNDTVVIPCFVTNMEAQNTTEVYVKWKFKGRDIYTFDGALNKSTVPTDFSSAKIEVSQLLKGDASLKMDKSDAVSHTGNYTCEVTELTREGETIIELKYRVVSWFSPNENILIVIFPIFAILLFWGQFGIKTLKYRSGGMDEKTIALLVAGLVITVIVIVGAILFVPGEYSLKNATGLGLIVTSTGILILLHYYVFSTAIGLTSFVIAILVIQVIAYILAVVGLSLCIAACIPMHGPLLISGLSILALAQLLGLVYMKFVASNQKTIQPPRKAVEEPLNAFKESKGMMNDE
# Outline: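 Inhibition of soluble CD47/SIRPalpha ectodomain association by titrated compounds, measured as 665/615 nm time-resolved FRET ratio after sequential 30 min room-temperature incubations.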
# [9] = target: T1, Tyrosine-protein phosphatase non-receptor type substrate 1 (Homo sapiens) + Leukocyte surface antigen CD47 (Homo sapiens); assay: CD47-SIRPalpha protein protein interaction - HTRF assay qHTS validation (AID 1347058; active = well fitted curve in the direction sought with a large enough effect in the signal ratio, not every such curve was filed as active; the % refers to the signal ratio; also: series mostly up to about 38 µM)
# Outline: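 Soluble extracellular domains (6His-CD47, Avi-tag-biotinylated SIRPalpha) in PBS pH 7.4 with 0.05% IGEPAL CA-630. Compounds were preincubated 30 min at RT with CD47 and anti-His-Eu, then SIRPalpha and SAV-XL665 were added. TR-FRET 665/615 ratio.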
# [10] = target: T1, Tyrosine-protein phosphatase non-receptor type substrate 1 (Homo sapiens) + Leukocyte surface antigen CD47 (Homo sapiens); assay: CD47-SIRPalpha protein protein interaction - Alpha assay qHTS validation (AID 1347059);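 also: bead proximity luminescence from CD47 binding SIRPalpha after compound preincubation with SIRPalpha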
# Outline: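 AlphaScreen signal between CD47-His (12.5 nM) and biotin-SIRPalpha (25 nM) soluble extracellular domains, bead-captured via Ni-NTA and streptavidin. Compounds, in 7-point titrations, met SIRPalpha 30 min before CD47; PBS pH 7.4 with 0.05% IGEPAL.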
# [11] = target: Parathyroid hormone/parathyroid hormone-related peptide receptor (Homo sapiens) (UniProt Q03431); assay: qHTS for PTHR1 Agonists: Optimization Screen against the NCGC LOPAC library (AID 1347079);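 also: GloSensor cAMP luminescence in HEK-293 GP2 cells expressing human PTHR1 with IBMX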
# Sequence of Parathyroid hormone/parathyroid hormone-related peptide receptor (Homo sapiens) (Q03431 whole entry, looked up): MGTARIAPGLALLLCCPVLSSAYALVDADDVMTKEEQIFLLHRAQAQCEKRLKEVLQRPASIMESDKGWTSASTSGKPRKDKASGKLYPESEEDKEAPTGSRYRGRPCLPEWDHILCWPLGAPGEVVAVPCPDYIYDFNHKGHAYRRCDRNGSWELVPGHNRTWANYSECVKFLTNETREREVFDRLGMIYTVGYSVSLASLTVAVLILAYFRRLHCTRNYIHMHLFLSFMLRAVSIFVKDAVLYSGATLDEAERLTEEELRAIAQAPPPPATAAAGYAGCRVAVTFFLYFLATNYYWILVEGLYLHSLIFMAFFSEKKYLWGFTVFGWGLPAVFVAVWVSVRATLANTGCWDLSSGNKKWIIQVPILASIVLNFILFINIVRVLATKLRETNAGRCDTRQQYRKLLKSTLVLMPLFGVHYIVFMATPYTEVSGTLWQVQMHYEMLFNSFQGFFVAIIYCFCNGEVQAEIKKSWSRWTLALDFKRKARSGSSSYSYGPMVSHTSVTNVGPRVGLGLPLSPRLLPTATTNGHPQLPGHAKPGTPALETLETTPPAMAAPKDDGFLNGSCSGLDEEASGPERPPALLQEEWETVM
# Outline: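 Signal increase flags agonism. GP2 cells, derived from HEK-293, express human PTHR1 and a GloSensor cAMP construct.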
# [12] = Identifying Small Molecule Inhibitors of Pancreatic Cancer Stem Cells (Panc1, Adherent) (AID 1259362); settings: Potency: viability;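 also: compound exposure lasted 48 h before the viability read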
# Outline: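 Viability is scored by CellTiter-Glo luminescence 48 h after dosing, expressed as percent activity against vehicle and no-cell references. Spheroid formats rely on cells cultured 14 days in stem cell media beforehand.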
# [13] = P-glycoprotein substrates identified in KB-3-1 adenocarcinoma cell line, qHTS therapeutic library screen (AID 1346986); also: nearly all actives have a fitted effect of over 60% in size
# Outline: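 Dose-response cytotoxicity, KB-3-1 vs P-gp-high KB-8-5-11, no colchicine in assay medium. Read: CellTiter-Glo at 72 h.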
# [14] = Identifying Small Molecule Inhibitors of Pancreatic Cancer Stem Cells (Panc1, Spheroid) (AID 1259359);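 also: compound exposure lasted 48 h before reading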
# Outline: as §2
# [15] = qHTS of pediatric cancer cell lines to identify multiple opportunities for drug repurposing: Primary screen for SJ-GBM2 cells (AID 1347091); also: potency is read from the fitted curve at half-maximal effect
# Outline: (§3)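 Cell viability, CellTiter-Glo luminescence; 500-1,000 cells/well, 8- or 11-point titration, 48 h compound exposure at 37 degrees C, 5% CO2. Controls: DMSO neutral, bortezomib 2.3 µM final as positive.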
# [16] = qHTS of pediatric cancer cell lines to identify multiple opportunities for drug repurposing: Primary screen for A673 cells (AID 1347092); also: nearly all actives have a fitted effect of over 45% in size; also: potency is read from the fitted curve at half-maximal effect
# Outline: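 Luminescence from CellTiter-Glo, taken after 15 min at room temperature, served as the proxy for metabolically active cells following 48 h treatment. Both potency and efficacy were taken from curves fitted to the titration data.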
# [17] = qHTS of pediatric cancer cell lines to identify multiple opportunities for drug repurposing: Primary screen for TC32 cells (AID 1347089); also: nearly all actives have a fitted effect of over 60% in size
# Outline: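 qHTS, TC32, 48 h drug treatment, CellTiter-Glo luminescence as a proxy for metabolically active cells; primary top concentration 46 µM (MIPE 11-pt, NPC 8-pt); confirmatory 11-pt.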
# [18] = qHTS of pediatric cancer cell lines to identify multiple opportunities for drug repurposing: Primary screen for DAOY cells (AID 1347090); also: series mostly up to about 46 µM; nearly all actives have a fitted effect of over 55% in size
# Outline: as §3
smiles,measurement,setting,value
CC(C)C[C@H](NC(=O)[C@@H](O)[C@H](N)Cc1ccccc1)C(=O)O,Potency,[1],inactive
same,Potency,[2],inactive
same,IC50 (viability decrease),[3],inactive
same,Potency,[4],23.5 µM (active)
same,outcome,[5],inactive
same,Potency,[6],inactive
same,Potency,[7],inactive
same,outcome,[8],inactive
same,outcome,[9],inactive
same,outcome,[10],inactive
same,outcome,[11],inactive
CN([C@@H](Cc1ccc(OS(=O)(=O)c2cccc3cnccc23)cc1)C(=O)N1CCN(c2ccccc2)CC1)S(=O)(=O)c1cccc2cnccc12,Potency,[1],inactive
same,Potency,[2],inactive
same,IC50 (viability decrease),[3],inactive
same,Potency,[12],inactive
same,"activity change, negative = cytotoxicity",[13],-0.309% [at 5.11 µM]
same,"activity change, negative = cytotoxicity",[4],-4.44% [at 5.11 µM]
CCn1c(-c2nonc2N)nc2c(C#CC(C)(C)O)ncc(OC[C@H]3CCCNC3)c21,Potency,[1],inactive
same,Potency,[14],inactive
same,Potency,[4],inactive
same,Potency,[7],inactive
same,Potency,[15],23.5 µM (active)
same,Potency,[16],11.8 µM (active)
CCN(CCCO)CCCOc1ccc2c(Nc3cc(CC(=O)Nc4cccc(F)c4)[nH]n3)ncnc2c1,Potency,[1],inactive
same,Potency,[2],inactive
Cc1cnc(Nc2ccc(OCCN3CCCC3)cc2)nc1Nc1cccc(S(=O)(=O)NC(C)(C)C)c1,Potency,[1],inactive
same,Potency,[2],inactive
same,IC50 (viability decrease),[3],inactive
same,Potency,[4],inactive
same,Potency,[7],inactive
same,Potency,[17],inactive
same,Potency,[18],inactive
same,Potency,[15],inactive
NC(=O)c1ccc(I)c([N+](=O)[O-])c1,Potency,[1],inactive
same,Potency,[2],inactive
same,IC50 (viability decrease),[3],inactive
same,Potency,[4],inactive
same,Potency,[7],inactive
same,Potency,[17],inactive
same,Potency,[18],inactive
same,Potency,[15],inactive
CCN(CC)CCCC(C)Nc1nc(C)cc(Nc2ccc3nc(C)cc(N)c3c2)n1 (stereo not given),Potency,[1],inactive
same,Potency,[2],inactive
same,IC50 (viability decrease),[3],inactive
same,Potency,[13],inactive
same,Potency,[4],inactive
same,Potency,[7],inactive
same,Potency,[17],inactive
same,Potency,[18],inactive
same,Potency,[15],inactive
CC(C)OC(=O)C1=CN(C(=O)c2ccc(F)c(F)c2)CC(C)(C)c2c1[nH]c1ccccc21,Potency,[1],inactive
same,Potency,[2],inactive
same,IC50 (viability decrease),[3],inactive
same,Potency,[4],inactive
same,Potency,[7],inactive
same,Potency,[17],inactive
same,Potency,[18],inactive
same,Potency,[15],inactive
same,Potency,[16],inactive
CC(C)(Sc1ccc(CCN(CCCCC2CCCCC2)C(=O)NC2CCCCC2)cc1)C(=O)O,Potency,[1],inactive
same,Potency,[2],inactive
same,IC50 (viability decrease),[3],inactive
same,Potency,[13],inactive
same,Potency,[4],inactive
same,Potency,[6],inactive
same,Potency,[7],inactive
same,outcome,[8],inactive
same,outcome,[9],inactive
same,outcome,[10],inactive
same,outcome,[11],inactive
same,Potency,[16],18.7 µM (active)
CCOc1cc(C(=O)Nc2ccc(Cl)c(-c3nc4ccccc4[nH]3)c2)cc(OCC)c1OCC,Potency,[1],inactive
same,Potency,[2],inactive
same,IC50 (viability decrease),[3],inactive
same,Potency,[12],inactive
same,Potency,[7],inactive
same,Potency,[17],inactive
same,Potency,[15],inactive
CCC(C)N(C)C(=O)c1cc2ccccc2c(-c2ccccc2Cl)n1 (stereo not given),Potency,[1],inactive
same,Potency,[2],inactive
same,IC50 (viability decrease),[3],inactive
same,Potency,[12],inactive
same,outcome,[5],inactive
same,Potency,[6],inactive
same,Potency,[7],inactive
same,outcome,[8],inactive
same,outcome,[9],inactive
same,outcome,[10],inactive
same,outcome,[11],inactive
same,Potency,[18],inactive
same,Potency,[15],inactive
O=c1[nH]c(-c2ccc(C(F)(F)F)cc2)nc2c1CSCC2,Potency,[1],inactive
same,Potency,[2],inactive
same,IC50 (viability decrease),[3],inactive
same,Potency,[12],inactive
same,Potency,[13],inactive
same,Potency,[4],inactive
same,Potency,[7],inactive
same,Potency,[17],inactive
same,Potency,[15],inactive
same,Potency,[16],14.8 µM (active)
C[C@]12CC[C@H](O)CC1=CC[C@@H]1[C@H]2CC[C@]2(C)C(c3cccnc3)=CC[C@H]12,Potency,[1],inactive
same,Potency,[2],inactive
same,IC50 (viability decrease),[3],inactive
same,Potency,[4],inactive
same,Potency,[7],inactive
same,Potency,[18],inactive
same,Potency,[16],inactive
O=C(O)CCc1ccc(NCc2cccc(Oc3ccccc3)c2)cc1,Potency,[1],inactive
same,Potency,[2],inactive
same,IC50 (viability decrease),[3],inactive
same,Potency,[12],inactive
same,Potency,[4],inactive
same,Potency,[7],inactive
same,outcome,[8],inactive
same,outcome,[9],inactive
same,outcome,[10],inactive
same,Potency,[18],inactive
same,Potency,[15],inactive
Cc1ccc2c(c1)C(=O)[C@@]1(O)CCN(c3ccccc3)C1=N2,Potency,[1],inactive
same,Potency,[2],inactive
same,IC50 (viability decrease),[3],inactive
O=S(=O)(N=Cc1c(O)ccc2ccccc12)c1cccs1,Potency,[1],inactive
same,Potency,[2],inactive
same,IC50 (viability decrease),[3],inactive
same,Potency,[12],inactive
same,Potency,[4],inactive
same,Potency,[7],inactive
same,Potency,[17],inactive
CCc1cc(Nc2nccc(-c3c(-c4ccc(OC)c(C(=O)Nc5c(F)cccc5F)c4)nc4ccccn34)n2)c(OC)cc1N1CCC(N2CCN(S(C)(=O)=O)CC2)CC1,Potency,[1],inactive
same,Potency,[2],inactive
same,IC50 (viability decrease),[3],inactive
same,Potency,[12],inactive
same,Potency,[4],inactive
same,Potency,[7],26.4 µM (active)
same,Potency,[17],inactive
same,Potency,[15],inactive
Cc1cc(C=c2sc3nc4ccccc4n3c2=O)c(C)n1-c1ccccc1,Potency,[1],inactive
same,Potency,[2],inactive
same,IC50 (viability decrease),[3],inactive
same,Potency,[4],inactive
same,Potency,[7],inactive
same,Potency,[17],inactive
same,Potency,[18],inactive
same,Potency,[15],inactive
same,Potency,[16],inactive
COc1ccccc1[C@H](c1cccc2ccccc12)[C@@](C)(C#N)C(=O)N1CCC(c2cccc(C(F)(F)F)c2)CC1,Potency,[1],inactive
same,Potency,[2],inactive
same,IC50 (viability decrease),[3],6.62 µM (active)
same,Potency,[12],inactive
same,Potency,[7],inactive
Fc1ccc(Cl)cc1-c1nc(Nc2ccncc2)c2nccnc2n1,Potency,[1],inactive
same,Potency,[2],inactive
same,IC50 (viability decrease),[3],inactive
same,Potency,[12],inactive
same,Potency,[13],inactive
same,Potency,[4],inactive
same,Potency,[7],inactive
same,Potency,[18],inactive
same,Potency,[15],inactive
